Compound activity from PubChem.
HPGD inh = qHTS Assay for Inhibitors of HPGD (15-Hydroxyprostaglandin Dehydrogenase); purified HPGD, NADH fluorescence kinetic, PGE2 substrate; 4.3% of 150,000 active; 15-hydroxyprostaglandin dehydrogenase [NAD(+)] (Homo sapiens), P15428; Potency, µM, for inactives: top-dose activity change, negative = inhibition, most hits filed as inhibitors
Target sequence (P15428 whole entry, looked up): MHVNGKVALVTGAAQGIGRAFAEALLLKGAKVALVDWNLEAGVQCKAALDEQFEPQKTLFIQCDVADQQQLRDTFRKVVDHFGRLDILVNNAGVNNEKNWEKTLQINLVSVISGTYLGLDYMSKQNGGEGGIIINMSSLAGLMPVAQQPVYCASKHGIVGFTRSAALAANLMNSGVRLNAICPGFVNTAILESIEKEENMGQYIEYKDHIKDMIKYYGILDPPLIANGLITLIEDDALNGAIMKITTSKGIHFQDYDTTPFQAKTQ
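20 nM HPGD preincubated 15 min at room temperature with compound in 50 mM Tris-HCl pH 8, 0.01% Tween 20. Started with 1 mM NAD+ and 30 uM prostaglandin E2; NADH fluorescence (360/450 nm) read 5 times over 30-s intervals, last minus first.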
JMJD2E inh = qHTS Assay for Inhibitors of Human Jumonji Domain Containing 2E (JMJD2E). Lysine-specific demethylase 4E (Homo sapiens), B2RXH2. JMJD2E catalytic domain, FDH-coupled NADH fluorescence (FDH is formaldehyde dehydrogenase). Potency, µM (doses to about 57.1 µM), without a hit: at the top dose activity change, negative = inhibition, actives largely listed as inhibitors. 1.6% of 230,000 active. AID 2147, 2009;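 further: 0% = wells with enzyme and -100% = buffer wells without enzyme; nearly all actives have a fitted effect of over 50% in size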
Target sequence (B2RXH2 1-337 limits assumed): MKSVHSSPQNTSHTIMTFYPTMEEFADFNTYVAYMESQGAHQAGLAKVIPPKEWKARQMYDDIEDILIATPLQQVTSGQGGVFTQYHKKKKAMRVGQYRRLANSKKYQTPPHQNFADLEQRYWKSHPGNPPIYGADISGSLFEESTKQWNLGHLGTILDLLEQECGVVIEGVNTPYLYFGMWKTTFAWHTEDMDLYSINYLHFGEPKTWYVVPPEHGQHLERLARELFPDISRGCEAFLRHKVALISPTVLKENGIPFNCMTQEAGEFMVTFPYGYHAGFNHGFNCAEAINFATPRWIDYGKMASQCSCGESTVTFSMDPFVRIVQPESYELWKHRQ
Tau fibril FP = qHTS for Inhibitors of Tau Fibril Formation, Fluorescence Polarization; Microtubule-associated protein tau (Homo sapiens), P10636; K18 P301L tau heparin fibrillization, Alexa594 FP, 6 h; Potency, µM (series often up to 57.7 µM), inactives show at the top dose activity, negative = inhibition, most hits filed as inhibitors; 0.39% of 280,000 active; AID 1468, 2008; active means well fitted curve in the direction sought with a large enough effect; inconclusive means small, poorly fitted or top-dose-only effect, or another doubt; inactive means no such curve, though single readings can be large; an effect the other way counts as inactive or inconclusive; further: nearly all actives have a fitted effect of over 55% in size
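Quantitative HTS format: compounds meet 15 uM recombinant K18 P301L tau and Alexa 594-tau tracer in 100 mM sodium acetate pH 7; 20 uM heparin triggers fibrillization at 37 C over 6 hr; FP gives the signal.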
Tau fluor cs = Counterscreen qHTS for Inhibitors of Tau Fibril Formation, Fluorescence Polarization | tau K18 P301L Alexa594 fluorescence, heparin fibrillization | Potency, µM (doses to about 57.7 µM), without a hit: at the top dose activity change, negative = decrease | 0.93% of 280,000 active | AID 1463, 2008; active means well fitted curve in the direction sought with a large enough effect; inconclusive means small, poorly fitted or top-dose-only effect, or another doubt; inactive means no such curve, though single readings can be large; an effect the other way counts as inactive or inconclusive; further: nearly all actives have a fitted effect of over 55% in size
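Human K18 P301L tau (15 uM unlabeled plus 0.24 uM Alexa 594-labeled, final) in 100 mM sodium acetate pH 7 was mixed with compound and 20 uM heparin and incubated 6 hr at 37 C.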
Tau fibril ThT = qHTS for Inhibitors of Tau Fibril Formation, Thioflavin T Binding. Potency, µM (doses to about 57.4 µM), inactives show at the highest dose activity, negative = inhibition, actives largely listed as inhibitors. recombinant tau K18 P301L (four-repeat tau fragment), heparin-induced fibrillization, ThT fluorescence. 2.1% of 270,000 active. Microtubule-associated protein tau (Homo sapiens), P10636; active means well fitted curve in the direction sought with a large enough effect; inconclusive means small, poorly fitted or top-dose-only effect, or another doubt; inactive means no such curve, though single readings can be large; an effect the other way counts as inactive or inconclusive; further: nearly all actives have a fitted effect of over 55% in size
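Recombinant human tau K18 fragment […] carrying P301L, 15 uM unlabeled plus 0.24 uM Alexa 594-labeled, was fibrillized with 20 uM heparin in 100 mM sodium acetate pH 7 for 6 hr at 37 C; 30 uM ThT fluorescence read after 1 hr.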
ALDH1A1 block = qHTS Assay for Inhibitors of Aldehyde Dehydrogenase 1 (ALDH1A1) | Purified ALDH1A1, NADH fluorescence, propionaldehyde substrate | 7.3% of 220,000 active | Potency, µM (doses to about 75.3 µM), for inactives: at the top dose activity, negative = inhibition, actives largely listed as inhibitors | Aldehyde dehydrogenase 1A1 (Homo sapiens), P00352;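 further: plate controls were no enzyme wells and a reference inhibitor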
The depositor's hits bear a star; ? = inconclusive; / = no result given; [ ] = remark or other dose. This is a sample that favours compounds with a hit; in the whole collection about 9.9% have one here. Unless noted, the call rests on the fitted dose curve; in most records, active means well fitted inhibition curve with a large enough effect (not every such curve was filed as active); inconclusive means small, poorly fitted or top-dose-only effect, or another doubt; inactive means no such curve, though single readings can be large or run the other way. Unless noted, on the % scale 0 is the no-effect control and ±100 the full control effect; potency means the concentration at half of the fitted maximal effect.

SMILES	HPGD inh	JMJD2E inh	Tau fibril FP	Tau fluor cs	Tau fibril ThT	ALDH1A1 block
Nc1cc(N)nc(SCC(=O)N2CCCCC2)n1	28µM*	2%	7%	6%	-2%	-4%
Cc1ccc(S(=O)(=O)N(CC(=O)Nc2c(C)cccc2C)c2cccc(Cl)c2)cc1	/	/	11%	-16%	-4%	/
Cc1cccc(Sc2ccc([N+](=O)[O-])cc2[N+](=O)[O-])n1	-7%	6%	-5%	?	?	0%
O=C(NCCSc1ccccc1)c1cncc(Br)c1	-17%	1%	-4%	-15%	-15%	25µM*
Cc1cc(N2CCCC2)ccc1/C=C1\NC(=S)N(C)C1=O	/	-2%	5%	?	?	4.5µM*
CC(C)Oc1cccc(C(=O)Nc2ccc(-c3nc4cc(Cl)cc(Cl)c4o3)cc2)c1	/	/	-16%	-22%	?	/
CNC(=O)/C(C#N)=C/c1cc(C)n(-c2ccc(N3CCOCC3)cc2)c1C	/	?	-1%	-5%	-5%	?
CCN(CC)c1nc(C)nc2c1sc(=S)n2C	/	-3%	1%	-7%	2%	-4%
Cc1ccc2nc3sc(C(=O)N4CCOCC4)c(N)c3cc2c1	25µM*	8%	5%	-11%	-17%	-11%
O=C(Cn1cc(C(=O)c2cccs2)c2ccccc21)NCc1ccc2c(c1)OCO2	-5%	?	-15%	?	-15%	14µM*
CN1\C(=C/C=C/C=C/C=[N+](C)C)C(C)(C)c2ccccc21	/	?	?	1.6µM*[fluorescent]	3.5µM*	25µM*
CCN(CC)S(=O)(=O)c1ccc(NC(=O)c2ccc(Sc3nncn3C)c([N+](=O)[O-])c2)cc1	-8%	2%	?	?	?	?
Cc1ccc(Nc2nc(C)c(NC(=O)c3ccc(C)cc3)c(Nc3ccc(C)cc3)n2)cc1	/	/	-5%	?	-21%	/
CCC/C=C(\CCC)C(NP(=O)(c1ccccc1)c1ccccc1)c1ccc(-c2ccccc2)cc1 (stereo unspecified)	-18%	?	1%	-14%	-17%	-6%
COc1ccc2oc(-c3cccc(NC(=O)c4cc([N+](=O)[O-])ccc4N4CCOCC4)c3)nc2c1	/	/	-15%	?	?	/
COc1cc(C2SCCS2)cc(Br)c1Oc1ncccc1[N+](=O)[O-]	/	-15%	7%	?	?	?
CC1(C)Cn2c(nnc2-c2cccc(O)c2)S1	16µM*	1%	-2%	-5%	2%	?
Cc1oc(C)c2c(=O)cc(-c3ccc4c(c3)OCO4)cc(OC(=O)c3ccccc3Br)c12	/	/	-6%	-23%	?	/
Cc1nc2c(sc3nc4c(cc32)COC(C)(C)C4)c(=O)o1	-22%	?	-1%	-16%	-20%	28µM*
Cc1ccc(Nc2nc(N)nc(CN3CCN(Cc4ccc5c(c4)OCO5)CC3)n2)cc1C	/	5%	-3%	-10%	-9%	7.9µM*
COC(=O)c1cc(NC(=O)c2ccccc2)c(=O)oc1C	/	1%	-5%	-3%	-12%	?
O=C(Nc1ccccc1-c1ccccc1)C1CCCCC1	-10%	10%	5%	-4%	-4%	9%
CC1CC(C)CN(CCCSc2ccccc2)C1 (stereo unspecified)	-6%	-7%	8%	2%	2%	24µM*
Clc1ccccc1CNc1nc2ccccc2c2nc(-c3cccnc3)nn12	/	/	?	-11%	-5%	/
COc1cc2c(cc1NC(=O)C(C)OC(=O)C1CC(=O)N(Cc3ccco3)C1)oc1ccccc12 (stereo unspecified)	28µM*	-6%	5%	-22%	-11%	-10%
SMILES	HPGD inh	JMJD2E inh	Tau fibril FP	Tau fluor cs	Tau fibril ThT	ALDH1A1 block
C=CCNC(=O)c1sc(=S)n(-c2ccc(C(=O)OCC)cc2)c1N	16µM*	-3%	-9%	-14%	-14%	13µM*
O=C(CC1CC2CCC1C2)NCc1cccs1 (stereo unspecified)	16µM*	8%	-3%	-3%	-8%	8%
CC1CN=C(N(C(=O)Nc2ccccc2)c2ccc(F)cc2)S1 (stereo unspecified)	10µM*	-6%	3%	-2%	-4%	-6%
Nc1nnc(CCS(=O)(=O)c2cc(Cl)ccc2Cl)s1	-20%	5%	-8%	-9%	-10%	25µM*
CSc1ccc(CCNC(=O)Cn2nc(C)n3c(cc4sccc43)c2=O)cc1	/	/	-8%	8%	-4%	/
CCn1c(SCC#N)nc2c(c1=O)C1(CCCC1)Cc1ccccc1-2	-11%	-8%	1%	-11%	-5%	0%
CCc1ccc(O)c(C(=O)c2cnc3cc(-c4ccc(C)cc4)nn3c2)c1	/	/	-9%	-14%	-4%	/
Cn1nnnc1SCc1cc(=O)n2ccsc2n1	-4%	2%	-3%	4%	1%	0%
Cc1cc(N2CCOCC2)ccc1/C=C1/SC(=O)NC1=O	/	-11%	-9%	-27%	10µM*	-11%
O=C(CCS(=O)(=O)c1cccc2nsnc12)NC1CCCCC1	28µM*	-1%	-16%	-11%	?	?
COc1ccc(/C=C/C(=O)Nc2ccc3nc4c(c(Nc5ccccc5OC)c3c2)CCCC4)cc1	/	/	?	?	10µM*	/
C(=N\Nc1nc(-c2ccccc2)cs1)/c1ccco1	-11%	?	?	14µM*[quencher]	14µM*	-5%
Cc1cccc(OCC(=O)N/N=C\c2cc3c(cc2[N+](=O)[O-])OCO3)c1C	-5%	6%	?	?	?	7.9µM*
CC(C)NC(=O)c1onc(CSc2ccc(Cl)cc2)c1C(=O)NC(C)C	/	-1%	5%	-12%	4%	/
Cc1ccccc1NC(=S)N/N=C/c1ccc(O)cc1O	/	14µM*	?	?	?	/
Cc1ccc(NC(=O)c2nc(S(C)(=O)=O)ncc2N(Cc2ccco2)Cc2ccco2)cc1	/	/	-8%	-19%	-7%	/
COc1ccccc1-n1c(CNC(=O)COc2ccccc2)n[nH]c1=S	?	-8%	-3%	-5%	-8%	2.2µM*
